Bioassay records: PubChem BioAssay, National Center for Advancing Translational Sciences (NCATS)
ClpP mod: qHTS Assay for Activators of ClpP | Potency, µM (doses to about 57.5 µM), for the others: at the top dose activity change, negative = active | 1.9% of 340,000 active | ATP-dependent Clp protease proteolytic subunit (Bacillus subtilis (strain 168)), P80244 | purified B. subtilis ClpP, FRET peptide cleavage, 20 min; active = well fitted falling curve with a large enough effect; inconclusive = small, poorly fitted or top-dose-only effect; inactive = no such curve, though single readings can be large or run the other way; note: potency is the fitted concentration of half-maximal effect; the source files actives as falling curves though it sought activators and does not explain the sign; nearly all actives have a fitted effect of over 65% in size
Target sequence (P80244 whole entry, looked up): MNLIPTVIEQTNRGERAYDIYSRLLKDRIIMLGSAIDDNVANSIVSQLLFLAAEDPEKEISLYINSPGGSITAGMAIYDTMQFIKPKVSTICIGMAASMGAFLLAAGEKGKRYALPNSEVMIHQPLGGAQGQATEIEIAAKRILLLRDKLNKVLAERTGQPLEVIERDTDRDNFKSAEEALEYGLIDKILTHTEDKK
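Buffer: 100 mM Tris/HCl pH8, 100 mM KCl, 0.05% low protease BSA, 2.5% glycerol, 0.01% Tween-20. ClpP 10 microg/mL final; 20 min RT; delta FRET normalized to ADEP and DMSO controls.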
TDP1 cell noCPT: qHTS for Inhibitors of human tyrosyl-DNA phosphodiesterase 1 (TDP1): qHTS in cells in absence of CPT; DT40 Tdp1-/- hTDP1 cells, no CPT, ATP luminescence, 48 h; Potency, µM (highest dose often 46.2 µM), for inactives: at the top dose activity change, negative = growth inhibition, hits mostly inhibitors; 15% of 420,000 active; note: potency is the fitted concentration of half-maximal effect; % is set by controls: 0 for no effect and ±100 for the full control effect; nearly all actives have a fitted effect of over 55% in size
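Growth of hTDP1-complemented DT40 Tdp1-knockout cells is measured by ATP luminescence after at least 48 hr compound exposure at 37 °C, with DMSO substituting for the 20 nM CPT used in the parallel screen.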
DRD3 antagonist: blocks the human D3 dopamine receptor. 2.5% of 360,000 active. D3R cells, DiscoveRx beta-arrestin luminescence, antagonist mode; hits give low values. max response, negative = inhibition, %; in the data active = max response below about -50%; inconclusive = no clear call, values can overlap the other calls; note: % is set by controls: 0 for no effect and ±100 for the full control effect
Target sequence (P35462 whole entry, looked up): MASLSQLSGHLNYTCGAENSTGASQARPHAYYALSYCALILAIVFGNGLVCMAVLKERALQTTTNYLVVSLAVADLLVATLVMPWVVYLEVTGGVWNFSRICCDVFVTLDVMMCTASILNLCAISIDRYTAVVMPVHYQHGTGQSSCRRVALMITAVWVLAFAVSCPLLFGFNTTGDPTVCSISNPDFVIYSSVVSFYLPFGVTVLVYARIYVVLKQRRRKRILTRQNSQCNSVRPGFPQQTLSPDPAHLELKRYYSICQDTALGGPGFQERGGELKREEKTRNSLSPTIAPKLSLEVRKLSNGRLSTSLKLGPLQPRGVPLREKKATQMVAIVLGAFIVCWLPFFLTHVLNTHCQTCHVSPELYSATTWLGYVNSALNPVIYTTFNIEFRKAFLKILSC
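Cells plated overnight at 1500 cells/well, then exposed to library compounds with dopamine controls for 90 minutes at 37 degrees C. DiscoveRx reagent added for 30–60 minutes at room temperature; luminescence read, quantitative HTS format.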
IL1B secr inh: blocks inflammasome-driven IL-1 beta release. THP-1 LPS/ATP IL-1B secretion, AlphaLISA, 16 h; hits give low values. activity change, % at 57.5 µM. 4.7% of 360,000 active; in the data active = activity change below about -50%; inconclusive = mostly about -30% to -49%; note: % is set by controls: 0 for no effect and ±100 for the full control effect
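Secreted IL-1B measured by AlphaLISA bead assay after 16 h compound exposure of THP-1 cells; compounds (final up to 57.5 uM) added 1 h before LPS (250 ng/mL) and ATP (1.25 mM) stimulation; lower signal means less secretion.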
DRD3 agonist: activates the human D3 dopamine receptor; P35462; D3R DiscoveRx beta-arrestin cells, luminescence, 90 min; max activation, %; 0.58% of 410,000 active; in the data active = max activation above about 30%; note: 0% is about no effect
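Cells at 1500/well, incubated overnight, then treated with pinned compounds (dopamine as control) for 90 min at 37 degrees C. DiscoveRx reagent added for 30 - 60 minutes at room temperature; luminescence read.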
TDP1 cell CPT: DT40-hTDP1 cell growth loss with CPT; chicken DT40 Tdp1-/-;hTDP1 cells + 20 nM CPT, ATP luminescence, 48 h; Potency, µM (series often up to 46.2 µM), for inactives: at the top dose activity change, negative = growth inhibition, most hits filed as inhibitors; 12% of 420,000 active; note: potency is the fitted concentration of half-maximal effect; % is set by controls: 0 for no effect and ±100 for the full control effect; nearly all actives have a fitted effect of over 55% in size
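Chicken DT40 Tdp1-/- cells stably complemented with human TDP1 were seeded at 400 cells/well in medium containing 20 nM camptothecin, exposed to pin-transferred compounds, and grown at 37 °C for at least 48 hr. Viability was read as ATP luminescence.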
* marks the source's active call; other numbers are inactive results. Compounds with a hit are over-represented: about 21% of the library has one in this group of screens. Unless noted, calls come from the whole dose curve; as a rule, active = well fitted inhibition curve with a large enough effect; inconclusive = small, poorly fitted or top-dose-only effect; inactive = flat fitted curve, though single readings scatter.

Results for Cc1ccc(NC(=O)/C(C#N)=C/c2ccccc2Cl)cc1C ?
ClpP mod: -1%; TDP1 cell noCPT: 26µM*; DRD3 agonist: -2; TDP1 cell CPT: 26µM*

How did O=C(C1COc2ccccc2O1)N1CCN(Cc2ccc3c(c2)OCO3)CC1 (stereo not drawn) do in these assays?
ClpP mod: -2%; TDP1 cell noCPT: inconclusive; DRD3 antagonist: inconclusive; IL1B secr inh: inconclusive; DRD3 agonist: -20; TDP1 cell CPT: inconclusive

Results for CCCN1C(=O)c2ccc(C(=O)Nc3nccs3)cc2C1=O ?
ClpP mod: 0%; TDP1 cell noCPT: -12%; DRD3 antagonist: -20; IL1B secr inh: -5; DRD3 agonist: -5; TDP1 cell CPT: -1%

What do the screens show for `FC(F)(F)c1cc(NCc2cccs2)n2ncnc2n1`?
ClpP mod: 0%; TDP1 cell noCPT: -5%; DRD3 antagonist: 11; IL1B secr inh: 5; DRD3 agonist: 6; TDP1 cell CPT: -8%

Results for O=C(CSc1nccn1Cc1ccc(F)cc1)NCc1ccc(F)cc1 ?
ClpP mod: -1%; TDP1 cell noCPT: inconclusive; DRD3 agonist: -10; TDP1 cell CPT: inconclusive

What do the screens show for `Cc1ccc(S(=O)C(c2ccccc2)c2ccccc2)cc1` (stereo not drawn)?
ClpP mod: 1%; TDP1 cell noCPT: inconclusive; DRD3 antagonist: -4; IL1B secr inh: -4; DRD3 agonist: 3; TDP1 cell CPT: inconclusive

How did Cc1ccccc1Cn1c2ccccc2c2cnn(CC(=O)NCc3cccc(Cl)c3)c(=O)c21 do in these assays?
ClpP mod: 22µM*; TDP1 cell noCPT: -103%; DRD3 agonist: -7; TDP1 cell CPT: 15µM*

What do the screens show for `COC(=O)[C@@]12C[C@@H](CC(=O)NCc3cccs3)C(=O)N(CCc3ccc(OC)c(OC)c3)C1=CCC(C)(C)C2`?
ClpP mod: 0%; TDP1 cell noCPT: inconclusive; DRD3 antagonist: 17; IL1B secr inh: inconclusive; DRD3 agonist: 0; TDP1 cell CPT: 21µM*

Results for O=C(Nc1ccc(N=Nc2ccccc2)cc1)c1ccccc1Cl ?
ClpP mod: 3%; TDP1 cell noCPT: -28%; DRD3 antagonist: -11; IL1B secr inh: -67*; DRD3 agonist: -5; TDP1 cell CPT: inconclusive

How did CCCCN(CCC#N)c1ccc(/C=C/c2ccnc3ccccc23)cc1 do in these assays?
ClpP mod: 1%; TDP1 cell noCPT: 10µM*; TDP1 cell CPT: 10µM*

What do the screens show for `Cc1nn2c(N3CCOCC3)cc(C(C)(C)C)nc2c1-c1ccccc1`?
ClpP mod: -1%; TDP1 cell noCPT: inconclusive; DRD3 antagonist: 4; IL1B secr inh: 5; DRD3 agonist: 4; TDP1 cell CPT: inconclusive

How did COc1ccc(-c2cc(C(=O)N3CCCC3)c3ccccc3n2)cc1 do in these assays?
ClpP mod: 4%; TDP1 cell noCPT: 6%; DRD3 antagonist: -18; IL1B secr inh: 0; DRD3 agonist: 5; TDP1 cell CPT: 3%

What do the screens show for `COc1ccccc1-c1csc(C(C)(O)c2ccccc2)n1` (stereo not drawn)?
ClpP mod: 0%; TDP1 cell noCPT: inconclusive; DRD3 antagonist: 0; IL1B secr inh: 5; DRD3 agonist: -9; TDP1 cell CPT: 15µM*

What do the screens show for `Cc1nc(NC(=O)c2ccco2)sc1-c1csc(Nc2ccc(Cl)cc2Cl)n1`?
ClpP mod: -16%; TDP1 cell noCPT: 15µM*; DRD3 antagonist: 63; IL1B secr inh: 0; DRD3 agonist: 4; TDP1 cell CPT: 23µM*

Results for CC(O)(c1cccc(F)c1)c1nc(-c2csc3ccccc23)cs1 (stereo not drawn) ?
ClpP mod: -1%; TDP1 cell noCPT: inconclusive; DRD3 antagonist: 1; IL1B secr inh: 34; DRD3 agonist: -3; TDP1 cell CPT: inconclusive

Results for c1cc(-c2ccncc2)ccn1 ?
ClpP mod: 1%; TDP1 cell noCPT: 16µM*; DRD3 antagonist: 5; IL1B secr inh: 29; DRD3 agonist: -4; TDP1 cell CPT: 10µM*

What do the screens show for `COCC(=O)N1C[C@H]2CON(C)[C@H]2C[C@H]1c1ccc(N2CCCCC2)cc1`?
ClpP mod: 0%; TDP1 cell noCPT: 5%; DRD3 antagonist: 24; IL1B secr inh: -7; DRD3 agonist: 3; TDP1 cell CPT: 7%

Results for C[C@H](NC(=O)Cc1ccccc1)C(=O)N1CCC2(CC1)NCCc1[nH]cnc12 ?
ClpP mod: 0%; TDP1 cell noCPT: 1%; DRD3 antagonist: -3; IL1B secr inh: 12; DRD3 agonist: 3; TDP1 cell CPT: -22%

How did Cc1ccc(S/C=C\C(=O)c2ccccc2)cc1 do in these assays?
ClpP mod: -2%; TDP1 cell noCPT: 21µM*; DRD3 antagonist: -53*; IL1B secr inh: -103*; DRD3 agonist: -28; TDP1 cell CPT: 21µM*

What do the screens show for `COC(=O)c1ccc(OCC(=O)N2CCCc3ccccc32)cc1`?
TDP1 cell noCPT: -30%; DRD3 antagonist: -6; IL1B secr inh: 4; DRD3 agonist: -2; TDP1 cell CPT: 5%

How did COc1ccc(C)cc1NS(=O)(=O)c1ccc2[nH]c(=O)c(=O)[nH]c2c1 do in these assays?
ClpP mod: -3%; TDP1 cell noCPT: 9%; DRD3 agonist: 3; TDP1 cell CPT: -11%

What do the screens show for `N#Cc1c(-c2ccccc2)nc(-c2ccncc2)[nH]c1=O`?
ClpP mod: 1%; TDP1 cell noCPT: 9%; DRD3 antagonist: 11; IL1B secr inh: 1; DRD3 agonist: 4; TDP1 cell CPT: 15%

Results for COc1ccc2[nH]c3c(c2c1)CCN1C(=O)C(CC(=O)NCCCn2ccnc2)C[C@H](C(=O)N(C(C)C)C(C)C)[C@@]31C (stereo partly drawn) ?
ClpP mod: -4%; TDP1 cell noCPT: -16%; DRD3 antagonist: 5; IL1B secr inh: -19; DRD3 agonist: 51*; TDP1 cell CPT: -11%

What do the screens show for `CC(C)N(C(=O)Cn1cc(SCC(=O)Nc2ccccc2F)c2ccccc21)C(C)C`?
ClpP mod: 2%; TDP1 cell noCPT: 13µM*; DRD3 agonist: -6; TDP1 cell CPT: inconclusive

How did Cc1nc2ccc(CN(C)c3ccc(C(=O)N[C@@H](CCC(=O)O)C(=O)O)s3)cc2c(=O)[nH]1 do in these assays?
TDP1 cell noCPT: 0.0042µM*; DRD3 agonist: -9; TDP1 cell CPT: 0.0084µM*

How did O=C(O)CCC(=O)N1CCc2cc(S(=O)(=O)NCc3ccc(Cl)cc3)ccc21 do in these assays?
ClpP mod: -3%; TDP1 cell noCPT: 14%; DRD3 antagonist: 0; IL1B secr inh: 13; DRD3 agonist: 3; TDP1 cell CPT: -2%
